The values below come from article PMC4336329 (PLoS ONE, 2015).

The structures appear in SMILES notation. The whole screen tested about 310,000 compounds, of which about 14,000 (4.5%) showed an effect of 50% or more. Effects have a minus sign here. Shown is part of a subset that was picked to be rich in strong results.
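Further: peak tail current of the secondary pulse compared with the same well before compound.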

The target of the test is human ether-à-go-go-related gene (hERG) potassium channel (human, UniProt Q12809). In words: primary screen, population patch clamp on CHO cells stably expressing hERG; higher = less effect of the substance.
human ether-à-go-go-related gene (hERG) potassium channel, sequence (Q12809 whole entry, looked up): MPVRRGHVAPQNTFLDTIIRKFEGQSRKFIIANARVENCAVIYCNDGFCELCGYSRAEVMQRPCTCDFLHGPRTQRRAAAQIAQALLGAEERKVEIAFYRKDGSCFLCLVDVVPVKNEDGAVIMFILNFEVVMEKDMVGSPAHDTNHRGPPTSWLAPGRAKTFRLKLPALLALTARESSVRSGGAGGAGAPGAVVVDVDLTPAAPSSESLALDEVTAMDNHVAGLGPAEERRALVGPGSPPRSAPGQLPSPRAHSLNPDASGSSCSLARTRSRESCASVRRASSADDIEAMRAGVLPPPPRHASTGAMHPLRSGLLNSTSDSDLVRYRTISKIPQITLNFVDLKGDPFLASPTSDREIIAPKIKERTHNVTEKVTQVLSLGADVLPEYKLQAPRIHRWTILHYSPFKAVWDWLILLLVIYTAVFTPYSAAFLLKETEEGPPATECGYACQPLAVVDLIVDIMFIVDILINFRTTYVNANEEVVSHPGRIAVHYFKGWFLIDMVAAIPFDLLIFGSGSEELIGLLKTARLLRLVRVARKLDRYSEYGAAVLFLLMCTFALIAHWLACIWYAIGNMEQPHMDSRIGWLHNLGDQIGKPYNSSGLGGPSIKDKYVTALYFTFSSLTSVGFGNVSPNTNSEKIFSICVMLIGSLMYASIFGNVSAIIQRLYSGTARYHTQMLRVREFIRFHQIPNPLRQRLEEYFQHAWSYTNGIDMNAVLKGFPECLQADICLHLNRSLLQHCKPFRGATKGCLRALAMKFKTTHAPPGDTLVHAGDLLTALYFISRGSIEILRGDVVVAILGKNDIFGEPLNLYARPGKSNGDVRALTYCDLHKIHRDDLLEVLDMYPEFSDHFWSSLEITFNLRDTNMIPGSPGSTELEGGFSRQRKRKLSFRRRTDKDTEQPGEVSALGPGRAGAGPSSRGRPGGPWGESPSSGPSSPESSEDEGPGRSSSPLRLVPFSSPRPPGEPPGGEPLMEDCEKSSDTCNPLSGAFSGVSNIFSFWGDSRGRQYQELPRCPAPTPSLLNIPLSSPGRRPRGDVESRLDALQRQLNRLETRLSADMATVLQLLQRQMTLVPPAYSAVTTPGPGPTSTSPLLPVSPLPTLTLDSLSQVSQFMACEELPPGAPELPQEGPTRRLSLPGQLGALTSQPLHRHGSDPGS
`O=C(/C=C/c1cn(-c2ccccc2)nc1-c1cccnc1)N1CCCCC1`: the “hERG current change (%, negative = inhibition) at 10uM” value is listed as -49.7%. As for `COc1cc(C(CC(=O)Nc2ccccn2)N2Cc3ccccc3C2=O)cc(OC)c1OC` (centres unmarked), the figure is -11.5%; as for `COc1ccc(-c2nc(SC(CC(=O)NCCN3CCOCC3)c3cccs3)n[nH]2)cc1` (centres unmarked), 1.08%; as for `O=c1[nH]c(CN2CCN(C/C=C/c3ccccc3)CC2)nc2cc(Cl)ccc12`, -106%. In the case of `CCOC(=O)Cc1nnc(NC(=O)CSc2ncc(-c3ccccc3)nn2)s1`, the “hERG current change (%, negative = inhibition) at 10uM” value is given as -58.7%. On to `CO/N=C/c1ccc(N2CCN(C(=O)c3ccc(Cl)cc3Cl)CC2)c([N+](=O)[O-])c1`, for which the “hERG current change (%, negative = inhibition) at 10uM” value is on record as -53.1%. As for `COc1ccccc1OCc1ccc(C(=O)Nc2ccccc2)cc1`, the figure is 11.1%. `CC(C)CN(CCCNC(=O)CN1N=C(c2ccc(Cl)cc2)CCC1=O)CC(C)C`: the “hERG current change (%, negative = inhibition) at 10uM” value is given as -21.8%. For the molecule `Cc1cc(NC(=O)c2ccc(N(C)S(=O)(=O)c3ccccc3)cc2)no1`, the “hERG current change (%, negative = inhibition) at 10uM” value is given as -11.5%. The value for `Cc1cc(Br)cc(Cl)c1OCC(=O)N1CCN(C(=O)c2ccco2)CC1` was -63.3%; that for `COc1ccc(S(=O)(=O)NCC2CCCN(Cc3ccc(OC)cc3F)C2)cc1` (centres unmarked) was -42%; that for `Cc1cccc(NC(=S)N(CCCN(C)C)Cc2cc3cc4c(cc3[nH]c2=O)OCO4)c1` was -52.7%. Turning to `O=C1CCCCC1C(Nc1ccc(Br)cc1)c1ccccc1` (centres unmarked), the “hERG current change (%, negative = inhibition) at 10uM” value is on record as 4.34%. Regarding `COc1ccc(-n2cc(CNCCc3ncc(C)[nH]3)c(-c3ccccc3Cl)n2)cc1`, the “hERG current change (%, negative = inhibition) at 10uM” value is -63.6%. As to `COc1cc(OC)cc(C(=O)OCC(=O)Nc2ccc(F)cc2F)c1`, the “hERG current change (%, negative = inhibition) at 10uM” value was 4.34%. `Cc1[nH]c2ccccc2c1CN1CCN(c2ccccn2)CC1`: the “hERG current change (%, negative = inhibition) at 10uM” value is -52.7%. The value for `CC(C)(C)CNC(CO)C12CC3CC(CC(C3)C1)C2.Cl` (centres unmarked) was -4.3%.

As for `COc1ccc(-c2nc(SC(CC(=O)NCc3ccccc3)c3ccc(OC)c(OC)c3)n[nH]2)cc1` (centres unmarked), the “hERG current change (%, negative = inhibition) at 10uM” value was -0.421%.

For the molecule `CC(=O)N1CCN(c2ccc(NC(=O)c3ccc([N+](=O)[O-])cc3)cc2)CC1`, the “hERG current change (%, negative = inhibition) at 10uM” value is given as 1.37%. Take `Cn1c(=O)n(C)c2cc([N+](=O)[O-])c(N3CCNCC3)cc21`: the “hERG current change (%, negative = inhibition) at 10uM” value came out at 5.58%. Turning to `CCN(CCNC(=O)CC1Oc2ccccc2NC1=O)c1ccccc1` (centres unmarked), the “hERG current change (%, negative = inhibition) at 10uM” value is reported as 9.82%. For the molecule `COC(=O)CS(=O)(=O)c1cc(Br)cc2c1N(C(C)=O)CC2`, the “hERG current change (%, negative = inhibition) at 10uM” value is given as 5.36%.

`O=C(NCc1ccc2c(c1)OCO2)Nc1ccc([N+](=O)[O-])cc1`: the “hERG current change (%, negative = inhibition) at 10uM” value was 21.1%.

Consider `CS(=O)(=O)N(CC(=O)N1CCN(Cc2ccccc2)CC1)c1cccc([N+](=O)[O-])c1`, for which the “hERG current change (%, negative = inhibition) at 10uM” value is reported as -75.5%.

Regarding `Cn1c(=O)c2c(nc(SCC(=O)NCc3ccc4c(c3)OCO4)n2Cc2ccc(Cl)cc2)n(C)c1=O`, the “hERG current change (%, negative = inhibition) at 10uM” value is on record as -50.6%. As for `CCOc1ccccc1-n1c(SCC(=O)Nc2nccs2)nnc1-c1ccoc1C`, the figure is -5.08%; as for `COc1ccc(-c2cc(C(F)(F)F)nc(SCC(=O)NCCCN3CCOCC3)n2)cc1`, -14%; as for `O=C(O)c1ccc(Cn2cnc3scc(-c4ccccc4)c3c2=O)cc1`, 20.8%. As for `CCN1CCN(Cc2cc(=O)oc3cc(C)cc(C)c23)CC1`, the figure is -68.1%.

Turning to `Cc1cc(S(=O)(=O)NCC(C)C)ccc1OCC(=O)NCc1ccco1`, the “hERG current change (%, negative = inhibition) at 10uM” value is given as -73.4%. The value for `O=C(c1ccccc1)c1n[nH]c(-c2ccccc2)cc1=O` was 30.9%. For `CCCC(=O)Nc1ccc(C(=O)COC(=O)C2CC2C)cc1` (centres unmarked), the “hERG current change (%, negative = inhibition) at 10uM” value was 5.46%. `CCN(CC)S(=O)(=O)c1ccc(Cl)c(NC(=O)COC(=O)c2ccc(O)cc2)c1`: the “hERG current change (%, negative = inhibition) at 10uM” value is listed as -21.4%. As for `CC(C)(C)OC(=O)N[C@H](Cc1ccccc1)C(=O)N1CCC(C(=O)O)CC1`, the figure is 9.08%; as for `CN(C(=O)COC(=O)CSc1ccc(C(N)=O)cc1[N+](=O)[O-])C1CCS(=O)(=O)C1` (centres unmarked), -11.4%. Regarding `CCOC(=O)C(C)On1c(-c2ccccc2)nc2ccc([N+](=O)[O-])cc21` (centres unmarked), the “hERG current change (%, negative = inhibition) at 10uM” value is reported as -51.3%. With `CCc1cccc(NC(=O)COC(=O)C2CCN(c3ccc(C(F)(F)F)cn3)CC2)c1`, the “hERG current change (%, negative = inhibition) at 10uM” value is -4.68%. For `C=CCOc1ccc(/C=N/NC(=O)CN2CCOCC2)cc1OCC`, the “hERG current change (%, negative = inhibition) at 10uM” value is on record as 12.4%. `COc1ccc([C@H]2CC(=O)C=C(c3cccc(OC)c3)C2)cc1`: the “hERG current change (%, negative = inhibition) at 10uM” value is on record as -82.1%.

Consider `OCC1(Cc2ccc(Cl)cc2)CCN(Cc2ccccc2F)CC1`, for which the “hERG current change (%, negative = inhibition) at 10uM” value is recorded as -69.2%. As for `COc1cccc(N2CCN(C(=O)c3cc4c(=O)n(Cc5ccccc5)ccc4nc3C)CC2)c1`, the figure is -49.8%. Take `Cn1c(C(=O)O)ccc1S(=O)(=O)N(Cc1ccccc1)Cc1ccccc1`: the “hERG current change (%, negative = inhibition) at 10uM” value is 16.5%. The value for `O=C(CCC1CCCCC1)NNC(=O)c1cnccn1` was -4.92%; that for `COc1ccc2nc(/C=N/NC(=O)[C@H](CCSC)NC(=O)OC(C)(C)C)ccc2c1` was -59.7%; that for `COc1ccc(-c2cc(C)no2)cc1S(=O)(=O)NCC1CCN(Cc2cc(C)ccc2C)CC1` was -72%. As for `N/C(=N\OC(=O)c1ccc(F)cc1)c1ccc(Br)cc1`, the figure is 15.4%; as for `CCc1cc2c(NCCC(=O)O)ncnc2s1`, 4.76%; as for `CCOC(CNC(=O)c1ccc2c(c1)ncn2-c1cccc(F)c1)OCC`, -17.3%. The value for `CC(Oc1ccc2ccc(=O)oc2c1)C(=O)NCCCn1ccnc1` (centres unmarked) was 28.5%.

On to `O=C(NN1C(=O)C2C3C=CC(C4CC34)C2C1=O)c1ccccc1Cl` (centres unmarked), for which the “hERG current change (%, negative = inhibition) at 10uM” value is recorded as 0.861%. As for `COc1ccc(C(=O)CN2C(=O)NC3(CCCc4ccccc43)C2=O)cc1` (centres unmarked), the figure is -36.2%; as for `CCOc1cc(/C=N/NC(=O)CN2CCCCC2)ccc1OCc1cccc(Cl)c1`, -45.3%; as for `COc1cc2c(cc1OC)C(C)N(C(=O)CCN1C(=O)C3C4C=CC(C4)C3C1=O)CC2` (centres unmarked), 16%. The value for `COc1ccc(-c2csc3ncnc(N4CCN(c5ccccc5)CC4)c23)cc1` was 12.3%; that for `CCOC(=O)C1C(=O)NC(C)C1c1ccccc1` (centres unmarked) was -4.44%; that for `COCCn1c(SCC(=O)Nc2ccc(S(N)(=O)=O)cc2)nc2ccccc21` was -32.1%. The value for `CS(=O)(=O)c1ccc(C(=O)NCC2(N3CCCCC3)CCCCC2)cc1` was -11%; that for `CC1=NNC(=O)C1CC(=O)N/N=C/C(Br)=C/c1ccccc1` (centres unmarked) was 9.09%.

As to `CCCC(c1nnnn1CS(=O)(=O)c1ccc(C)cc1)N1CCN(C2CCCC2)CC1.Cl` (centres unmarked), the “hERG current change (%, negative = inhibition) at 10uM” value is on record as -37.5%. The value for `CCCS(=O)(=O)c1nc(S(=O)(=O)c2ccc(C)cc2)c(N2CCc3ccccc3C2)s1` was 5.34%. The value for `CCCOc1ccc(C2C(C(=O)c3cc4ccccc4o3)=C(O)C(=O)N2c2cc(C)on2)cc1OC` (centres unmarked) was 25.3%; that for `CCOC(=O)C(NC(=O)C1CCCN1C(=O)OCc1ccccc1)C(=O)OCC` (centres unmarked) was -0.938%; that for `O=C1c2ccccc2C(=O)N1CCCc1c[nH]c2ccc(Cl)cc12` was -19.3%. The value for `O=C(CN1C(=O)c2ccccc2C1=O)N1CCN(C2c3ccccc3-c3ccccc32)CC1` was -23.1%; that for `O=C(c1ccco1)N(Cc1cccc(F)c1)C1CCS(=O)(=O)C1` (centres unmarked) was -5.78%; that for `FC(F)(F)c1cc(-c2cccs2)nc(-n2cc(Cl)cn2)n1` was 0.253%. Take `Cc1ccc(C2=NN(C(=O)CSc3nnnn3C)C(c3ccco3)C2)cc1` (centres unmarked): the “hERG current change (%, negative = inhibition) at 10uM” value was 17.1%. As to `CCc1nnc(NC(=O)c2cc(S(=O)(=O)N(CC)CC)ccc2Cl)s1`, the “hERG current change (%, negative = inhibition) at 10uM” value was -7.31%.

`O=C(O)CN1C(=O)/C(=C2\SC(=S)N(C(Cc3ccccc3)C(=O)O)C2=O)c2ccccc21` (centres unmarked): the “hERG current change (%, negative = inhibition) at 10uM” value is 2.15%. As for `CN1CCN(c2ccccc2NC(=O)c2ccc([N+](=O)[O-])cc2Cl)CC1`, the figure is -34.9%; as for `Cc1ccc(S(=O)(=O)Nc2cccc(C(=O)NCC3CCCO3)c2)cc1F` (centres unmarked), 2.12%. For the molecule `OCC(O)CN(c1ccccc1)c1ccccc1` (centres unmarked), the “hERG current change (%, negative = inhibition) at 10uM” value was 2.58%.

For `CCC(CC)NC(=O)c1cc(S(=O)(=O)N2CCCCC2)ccc1N1CCOCC1`, the “hERG current change (%, negative = inhibition) at 10uM” value is reported as -20.3%. In the case of `CCc1nnc(NC(=O)CSc2ccc(-c3ccc(C)cc3)nn2)s1`, the “hERG current change (%, negative = inhibition) at 10uM” value amounted to 9.49%.

Turning to `CCn1c(SCC(=O)NC2CCCCC2)nnc1-c1cc2cccc(OC)c2o1`, the “hERG current change (%, negative = inhibition) at 10uM” value is listed as -26%.

Take `COCCNC(=O)C1CC(c2ccc([N+](=O)[O-])cc2)=NO1` (centres unmarked): the “hERG current change (%, negative = inhibition) at 10uM” value was -0.798%. As for `O=C(N/N=C/c1ccc(OC(=O)c2ccc3c(c2)OCO3)cc1)c1cncc(Br)c1`, the “hERG current change (%, negative = inhibition) at 10uM” value was 10.8%. As for `CCc1cc2c(cc3c(=O)n(CC(=O)N4CCN(C)CC4)ncn32)s1`, the figure is -14.3%. The value for `Cc1cccc(CN2CCC(CNC(=O)C3CCCN(S(=O)(=O)c4cnc[nH]4)C3)CC2)c1` (centres unmarked) was -1.13%; that for `Cl.O=C(c1cc2c(s1)CCCC2)N1CCN(Cc2ccc3c(c2)OCO3)CC1` was -54.2%. On to `CC1(C(=O)N2CCC(CO)(Cc3cccc(C(F)(F)F)c3)CC2)CC1`, for which the “hERG current change (%, negative = inhibition) at 10uM” value is reported as 4.02%. The value for `Cn1c(=O)c2c(nc(N3CCN(C(=O)c4ccco4)CC3)n2CCSc2ncccn2)n(C)c1=O` was -57.4%. For `O=C(Nc1ccc(Cl)cc1)Nc1nc(-c2ccccc2)cs1`, the “hERG current change (%, negative = inhibition) at 10uM” value is listed as 11.3%. The value for `CC(=O)c1cccc(N2C(=O)C3C4CCC(C4=C(C)C)C3C2=O)c1` (centres unmarked) was 21.1%; that for `CCOc1cc(CNc2ccc3c(c2)CCC3)ccc1OC` was -8.96%. In the case of `CCc1ccc(NC(=O)C(=O)NCCN2CCN(Cc3ccc([N+](=O)[O-])cc3)CC2)cc1`, the “hERG current change (%, negative = inhibition) at 10uM” value is given as -72.5%. The value for `CCc1ccc(C(=O)Nc2cc3c(cc2Cl)OCCCO3)cc1` was 23.5%; that for `COc1ccc(OCCCN2CCc3ccccc3C2)cc1.Cl` was -47.5%.

`O=C(Nc1cc([N+](=O)[O-])ccc1C(=O)NCCN1CCOCC1)c1ccccc1`: the “hERG current change (%, negative = inhibition) at 10uM” value is given as -44.9%.
